# PubChem BioAssay (NCI)
# About 79,000 compounds went through this panel and 15% of them were active in at least one assay; those are over-represented in the sample as a whole. Values without a mark were called inactive. Activity calls are given as the source filed them. Cut-off read from the data, not from the text of the source: active = growth inhibition above about 70%; inactive = the rest.
# Experiments:
# [1] = NCI Yeast Anticancer Drug Screen. Data for the rad50 strain (AID 155);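 note: 0% = growth of vehicle-only cultures of the same strain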; details: S. cerevisiae rad50 strain growth inhibition; at 50.0 µM; stronger effect = higher value
# Procedure, shortened: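 Yeast carrying a defined DNA repair defect were exposed to test compounds, and growth was compared with vehicle-treated controls to give percent inhibition.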
# [2] = NCI Yeast Anticancer Drug Screen. Data for the mec2-1 strain (AID 157); details: S. cerevisiae mec2-1 strain, at 50.0 µM, stronger effect = higher value
# Procedure, shortened: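 mec2-1 yeast strain, carrying an alteration in DNA damage repair or cell cycle control, was exposed to compounds; growth inhibition was measured relative to vehicle-treated controls.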
# [3] = NCI Yeast Anticancer Drug Screen. Data for the sgs1 mgt1 strain (AID 161);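 note: 0% = growth of cultures given vehicle only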; details: S. cerevisiae sgs1 mgt1 strain, at 50.0 µM, stronger effect = higher value
# Procedure, shortened: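 Growth of a repair-deficient yeast mutant was monitored after compound treatment and expressed as inhibition relative to vehicle-treated cultures.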
# [4] = NCI Yeast Anticancer Drug Screen. Data for the cln2 rad14 strain (AID 165);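 note: 0% = growth equal to vehicle treated cultures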; details: S. cerevisiae cln2 rad14 strain, at 50.0 µM, stronger effect = higher value
# Procedure, shortened: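 Yeast carrying cln2 and rad14 alterations (cell cycle control and DNA damage repair) were exposed to compounds. Growth inhibition was measured against vehicle-treated controls.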
# [5] = NCI Yeast Anticancer Drug Screen. Data for the bub3 strain (AID 167); details: S. cerevisiae bub3 mutant strain, at 50.0 µM, stronger effect = higher value
# Procedure, shortened: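 Compounds were applied to a genetically altered yeast strain carrying a cell-cycle control defect. Growth inhibition was scored against vehicle-treated controls.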
# [6] = NCI Yeast Anticancer Drug Screen. Data for the mlh1 rad18 strain (AID 175); details: S. cerevisiae mlh1 rad18 strain growth inhibition; at 50.0 µM; stronger effect = higher value
# Procedure, shortened: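 Growth inhibition of the yeast strain was measured after compound exposure and expressed relative to vehicle-treated controls. The strain carries defined defects in DNA damage repair.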
Structure (SMILES),growth inhibition [1],growth inhibition [2],growth inhibition [3],growth inhibition [4],growth inhibition [5],growth inhibition [6]
CCCCCCCOCC(=O)O,10%,-5.8%,3.6%,-30.2%,1.25%,17.6%
O=C(O)c1[nH]ncc1[N+](=O)[O-],24.1%,-4.85%,-5.05%,11.3%,11%,2.8%
COc1ccc(/C(=N\O)c2nccc3cc(OC)c(OC)cc23)cc1OC,35.8%,14.2%,27.9%,9%,-2.95%,18.4%
O=C(NC(=O)c1c(Cl)nc2sccn12)Nc1ccc(Cl)cc1,-5.45%,-14.1%,-4.65%,0.85%,-0.6%,-23.9%
CN(CC(=O)O)Cc1oc(CO)cc(=O)c1O,-9.45%,-9.5%,-6.1%,-37.5%,-40%,-14.3%
CCCCC/C(=C\c1ccccc1)C1OCC(COC(C)=O)O1 (stereo not given),-37.6%,-5.8%,-2.25%,-30.2%,40.8%,-2.6%
CC(C)C(CNC(=O)c1ccc([N+](=O)[O-])cc1)(C(C)C)C(C)C,-2.6%,-36.2%,-3.85%,-3.7%,17.8%,-1.65%
O=c1oc(Cl)cc2oc(=O)n(-c3ccccc3)c(=O)c12,10.8%,7%,18.8%,-3.15%,-9.25%,9.45%
ON=C(C(Cl)(Cl)Cl)C(Cl)(Cl)Cl,-17.2%,-26%,-8.35%,4.9%,-11.9%,-29.8%
COc1ccc(-c2c3c(nc4nc(SC)nc(SC)c24)CCCC3)cc1OC,1.15%,-10.4%,1.25%,1.15%,-2.65%,6.8%
O=c1cc(CCl)nc2c3ncn(C4OC(CO)C(O)C4O)c3ncn12 (stereo not given),-11.8%,-16.5%,-0.25%,-5.95%,-8.15%,-0.55%
Cc1c(O)cc(O)c(C=O)c1C,6.05%,-4.2%,16.1%,4.5%,-2.45%,3.1%
O=C(c1ccccc1)N1C(=O)c2ccccc21,-11.1%,5.75%,-12.8%,-16.3%,9.5%,-15.5%
COc1ccc(C(=O)C/C(=N\N(C(=O)c2ccc(OC)cc2)c2ccccc2)c2ccc(OC)cc2)cc1,13.6%,-24.8%,9.9%,-21.1%,-9.85%,6.5%
Cc1cc(NS(=O)(=O)c2ccc(NC(=O)c3cccc4c(N)c5ccccc5nc34)cc2)no1,34.1%,14.9%,29.3%,39.5%,3.85%,37%
Nc1ccc(O)cc1,15.2%,7.5%,39%,9.35%,3.45%,14.9%
CSCCC(NCc1c(O)ccc2ccc(=O)oc12)C(=O)O (stereo not given),-35.6%,-9.1%,-27.9%,7.45%,0.95%,-38%
O=C[c-]1[c-][c-][c-][c-]1.[Fe+2].[c-]1[c-][c-][cH-][c-]1,44%,58.5%,57.8%,49%,51.6%,14%
CCCCC/C=C1\CCC(CN2CCOCC2)C1=O (stereo not given),89.5% (active),90.7% (active),91.9% (active),90.1% (active),90.3% (active),89% (active)
C(=C\c1nc2ccccc2nc1/C=C/c1ccccc1)/c1ccccc1,-25.9%,-9.4%,-13.8%,-12.3%,2.7%,9.45%

Structure (SMILES),growth inhibition [1],growth inhibition [2],growth inhibition [3],growth inhibition [4],growth inhibition [5],growth inhibition [6]
COCCCN1CC(=O)N2Cc3ccccc3CN2C(=O)C1,-9.15%,-13%,-15.2%,-3.6%,2.95%,-4.6%
O=C1C=C(Nc2ccccc2)c2ccc(S(=O)(=O)O)cc2C1=O,0.4%,-6.9%,10.1%,-0.8%,-29.1%,-6.55%
O=C(NCCNCCNC(=O)C(F)(F)F)C(F)(F)F,-9.75%,-16.9%,-4.4%,12.8%,-1.5%,-41.6%
O=C1Cc2c([nH]c3ccccc23)-c2cc(Br)ccc2N1,13.4%,6.85%,-2%,2.9%,31.6%,2.9%
CCN(CC)C(=O)C1CCN(CCC(=O)Nc2ccccc2)CC1,8.4%,-7.6%,12.9%,-16.1%,5.15%,7.15%
Cc1ccc(S(=O)(=O)Cc2c(C)cc(C)cc2C)cc1,12.3%,3.8%,-2.25%,-30.9%,-10.6%,1.15%
Nc1ccccc1NC(=O)c1nc2ccccc2[nH]1,1.55%,15.2%,19.6%,6%,7.8%,4.5%
CC(=O)Oc1ccc(OC(C)=O)c2cc3c(cc12)C(=O)C(C)=C(C)C3=O,0.4%,2.35%,1.1%,-7.05%,3.35%,4.85%
COc1ccc(N=Cc2ccc(N(CCC#N)S(=O)(=O)c3ccccc3)cc2C)cc1,-9.4%,-10.8%,5.5%,13.4%,-16.8%,-10%
CCO/C=N\C1=C(C#N)SC2=N/C(=C\c3ccco3)C(=O)N21,6.1%,-19.2%,-7.4%,5.65%,0.45%,-17.3%
NNc1cn[nH]c(=O)c1Cl,-16.6%,-28.2%,-10.1%,4.4%,-3.85%,-26.4%
Nc1nc(Nc2ccccc2)c2ncn(C3OC(CO)C(O)C3O)c2n1 (stereo not given),12.7%,1.25%,0.25%,-1.35%,3.6%,-12.3%
N#CCCOCc1ccccc1,-46.8%,-23.8%,-1.05%,-3.15%,-15.1%,0.55%
COC(=O)C1(CC(=O)c2ccc(F)cc2)NC(=S)NC(=O)C1C#N (stereo not given),14.6%,2%,-8.3%,-13.1%,-34%,-1.7%
Cc1cc(O)c(/C=N/c2nc(-c3ccc([N+](=O)[O-])cc3)cs2)c(=O)o1,58.1%,20.9%,40.8%,20.1%,-7.7%,74.1% (active)
CC(=O)OCC(C)Cc1ccc(C(C)(C)C)cc1 (stereo not given),3%,0.3%,0.7%,-4%,9.6%,-2.4%
Cc1cnoc1/N=C1\C=C(Nc2oncc2C)C(=O)c2ccccc21,-14.7%,-6.55%,-31.9%,2.9%,-17.3%,-8.85%
Clc1ccccc1N=NNc1ccccc1Cl,15.8%,-2.4%,7.05%,-29.5%,6.35%,6.75%
CS(=O)(=O)OC(OS(C)(=O)=O)(OS(C)(=O)=O)OS(C)(=O)=O,15.9%,6.2%,0.65%,-7.9%,-2.4%,9.3%
CCN(Cc1ccc(C(=O)OC)cc1)c1cccc(NC(C)=O)c1,33.5%,6.7%,29.9%,-9.7%,20.3%,34%
